Experiment [1] is described as follows: qHTS assay to identify small molecule agonists of H2AX (AID 1224845; active means well fitted activation curve with a large enough effect in the signal ratio in the repeat runs, not every such curve was filed as active; the % refers to the signal ratio). In a few lines: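 Wild-type CHO-K1 cells, plated overnight, exposed 3hr at 37C to 15 concentrations (0.76% DMSO final). Lysed, then HTRF anti-pH2AX (S139) cryptate and anti-H2AX-d2 antibodies, 24 hr room temperature; 665/620 nm emission read.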
On the technique in general: In qHTS, concentration-response curves come from the screen itself.

Experiment [2] can be described thus: qHTS assay to identify small molecule agonists of the hypoxia (HIF-1) signaling pathway (AID 1224846; active means well fitted activation curve with a large enough effect in the signal ratio in the repeat runs, not every such curve was filed as active; the % refers to the signal ratio). In a few lines:
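A low-serum medium (0.5% dialyzed FBS) holding 2,000 HRE-bla ME-180 cells per well is preincubated for 5 hrs, dosed with compounds by pintool, and kept a further 17 hrs at 37C, 5% CO2 before CCF4-AM FRET detection of beta-lactamase.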

Experiment [3] can be described thus: qHTS assay to identify small molecule agonists of H2AX - cell viability counter screen (AID 1224847; calls by dose curve; further: top concentration of the series differs between compounds; nearly all actives have a fitted effect of over 30% in size). The procedure, abridged:
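For this counter screen, overnight-attached CHO-K1 cells received test compounds (15 concentrations, 0.76% DMSO final); 3 hr later at 37C, CellTiter-Glo reagent was added and luminescence recorded after 30 min at room temperature.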

The nature of experiment [4]: qHTS assay to identify small molecule antagonists of the estrogen related receptor (ERR) signaling pathway from Tox21 library (AID 1224848). Further: nearly all actives have a fitted effect of over 50% in size. Further: potency means the concentration at half of the fitted maximal effect. In a few lines:
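Luminescent reporter read-out (ONE-Glo) from NTP's ERR cell line after 18 h treatment at 37 C with DMSO-dissolved Tox21 compounds; cells pre-plated 6 h beforehand at 2,000 per well.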

Experiment [5] in a line: qHTS assay to identify small molecule agonists of the estrogen related receptor (ERR) signaling pathway from Tox21 library (AID 1224849; calls by dose curve; further: nearly all actives have a fitted effect of over 15% in size). The following applies: ERR reporter cell line, ONE-Glo luciferase, 18 h; at 92.4 µM (top of the series) unless noted. The procedure, abridged: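 Screening used an NTP-provided ERR luciferase cell line. Compounds in DMSO were added 6 h after seeding and left 18 h at 37 C before a 30 min ONE-Glo step and luminescence reading.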

The nature of experiment [6]: qHTS RealTime-Glo MT Cell Viability Assay in HepG2 cells - 24 hour (AID 1224867). Further: nearly all actives have a fitted effect of over 50% in size. In a few lines:
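HepG2 cells (600/well) were dispensed with RealTime-Glo reagents, incubated 5 h at 37 °C, then treated with compounds in DMSO for up to 40 h. Nonlytic NanoLuc luminescence reflecting viable cells was read at each stated time point.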

Experiment [7] can be described thus: A CellTox Green Cytotoxicity Assay to monitor cytotoxicity in HEK293 cells - 0 hour (AID 1224869). Further: nearly all actives have a fitted effect of over 50% in size. The procedure, abridged:
(§1)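 Fluorescence intensity, read at 0, 8, 16, 24, 32 and 40 h of compound treatment, reflected dye binding to DNA of dead HEK293 cells; compounds (23 nL, DMSO) were added 5 h after plating cells with reagent.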

Experiment [8] is described as follows: qHTS RealTime-Glo MT Cell Viability Assay in HepG2 cells - 40 hour (AID 1224870). Further: nearly all actives have a fitted effect of over 50% in size. Further: potency means the concentration at half of the fitted maximal effect. In a few lines:
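HepG2 cells (600/well) mixed with RealTime-Glo MT reagent, settled 5 h at 37 C/5% CO2 before compound addition. Nonlytic NanoLuc luminescence from viable-cell prosubstrate reduction read repeatedly during 40 h treatment at 37 C.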

The nature of experiment [9]: A CellTox Green Cytotoxicity Assay to monitor cytotoxicity in HEK293 cells - 40 hour (AID 1224871). Further: nearly all actives have a fitted effect of over 45% in size. In a few lines:
as §1

Experiment [10] in a line: qHTS RealTime-Glo MT Cell Viability Assay in HEK293 cells - 32 hour (AID 1224868). Further: nearly all actives have a fitted effect of over 50% in size. Further: potency means the concentration at half of the fitted maximal effect. The procedure, abridged:
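HEK293 cells seeded with NanoLuc/prosubstrate reagent, rested 5 h at 37 C, then dosed and kept at 37 C up to 40 h. Nonlytic real-time luminescence from viable cells read at 0, 8, 16, 24, 32 and 40 h.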

A number with no mark means an inactive call. Inconclusive results are not listed. Activity calls are given as the source filed them. Unless noted, the call rests on the fitted dose curve; in most records, active means well fitted curve in the direction sought with a large enough effect in the repeat runs; inconclusive means weak or mixed curves; inactive means no such curve, though single readings can be large; an effect the other way counts as inactive or inconclusive.
On the % scale 0 is the no-effect control and ±100 the full control effect.

For `[As]#[In]`, the Potency result in experiment [1], in experiment [3], in [4], in experiment [6], in experiment [7] and in [8] was “inactive” throughout. In experiment [9], the Potency entry was “inactive”. Moreover, the outcome in experiment [2] was inactive. In addition, the activity change, positive = activation in experiment [5] is 0.493%.

With `CN1CCC(N(Cc2ccccc2)c2ccccc2)CC1`, the Potency result in experiment [1], in [3], in [6], in experiment [10], in [7] and in experiment [8] was “inactive” each time. In addition, the result in [2] was inactive.

As to `CCC(C)(C)c1cc(-n2nc3ccccc3n2)c(O)c(C(C)(C)CC)c1`, the Potency result in [1], in [3], in experiment [6], in [8] and in [9] was “inactive” throughout. Besides, the call in [2] was inactive. Also, the Potency in [4] is 39.2 µM (active); in [10], 22.2 µM (active). Moreover, the activity change, positive = activation in experiment [5] is -66.5%.

On to `O=CNC(N1CCN(C(NC=O)C(Cl)(Cl)Cl)CC1)C(Cl)(Cl)Cl` (stereo not drawn), for which the Potency result in [1], in experiment [3], in [4], in experiment [10], in experiment [7] and in experiment [8] was “inactive” in each case. Moreover, in experiment [9], the Potency entry is “inactive”. Also, the compound was called inactive in [2]. The activity change, positive = activation in [5] is 2.23%.

With `CSc1ccc(C(=O)C(C)(C)N2CCOCC2)cc1`, the Potency entry in experiment [1], in experiment [3], in experiment [6], in experiment [10], in experiment [7] and in [8] was “inactive” each time. Moreover, the Potency result in [9] is “inactive”. The call in experiment [2] was inactive. In addition, the activity change, positive = activation in experiment [5] is -13.8%.

Regarding `CC(=O)C(Cl)Cl`, the Potency result in [1], in [3], in [4], in experiment [6], in experiment [10] and in [8] was “inactive” in each case. Besides, the outcome in experiment [2] was inactive. Besides, the activity change, positive = activation in experiment [5] is 4.96%.

Turning to `CCOC(=O)NC(=S)Nc1ccccc1NC(=S)NC(=O)OCC`, the Potency result in experiment [1], in experiment [3], in [4], in [6], in experiment [7] and in experiment [8] was “inactive” throughout. In experiment [9], the Potency result was “inactive”. Moreover, the compound was called inactive in experiment [2]. In addition, the activity change, positive = activation in experiment [5] was 11.4% (active).

For the compound `CC1COC2(c3ccccc3Cl)c3cc(Cl)ccc3NC(=O)CN12` (stereo not drawn), the Potency entry in [1], in experiment [3], in [6], in experiment [7], in experiment [8] and in [9] was “inactive” throughout. Besides, the result in experiment [2] was inactive. Also, the activity change, positive = activation in experiment [5] is -27.8% [at 42.5 µM].

As for `Cc1cc(C)nc(Nc2ccccc2)n1`, the Potency result in [1], in experiment [3], in experiment [4], in experiment [6], in [10] and in experiment [8] was “inactive” in each case. Also, in [9], the Potency entry is “inactive”. Besides, the compound was called inactive in experiment [2].

As for `Nc1ccccc1Cl`, the Potency entry in experiment [1], in experiment [3], in experiment [6], in experiment [10], in [7] and in experiment [8] was “inactive” in each case. Moreover, in experiment [2], the outcome was inactive.

For `CCSC(=O)N(CC)C1CCCCC1`, the Potency entry in experiment [1], in experiment [3], in experiment [6], in experiment [10], in [7] and in [8] was “inactive” each time. Moreover, in experiment [2], the result was inactive.

For `O=c1oc2ccccc2c(O)c1C1CCCc2ccccc21` (stereo not drawn), the Potency result in experiment [1], in experiment [3], in experiment [6], in experiment [10], in experiment [8] and in experiment [9] was “inactive” in each case. The compound was classed as inactive in experiment [2]. Besides, in experiment [5], the activity change, positive = activation was -20.9%.

For the compound `CCCCOC(=O)c1ccccc1C(=O)O`, the Potency entry in [1], in experiment [3], in experiment [6], in [10], in experiment [7] and in experiment [8] was “inactive” each time. For the same compound, the outcome in [2] was inactive.

For `N#Cc1c(Cl)cccc1Cl`, the Potency entry in experiment [1], in experiment [3], in [4], in experiment [10], in experiment [7] and in experiment [8] was “inactive” each time. For the same compound, in experiment [9], the Potency entry was “inactive”. Moreover, the compound was classed as inactive in [2]. Moreover, the activity change, positive = activation in [5] is 7.33%.

For the compound `CCCCC(=O)Cl`, the Potency entry in experiment [1], in [3], in experiment [4], in [10], in experiment [7] and in experiment [8] was “inactive” in each case. Also, in experiment [9], the Potency entry was “inactive”. Moreover, the compound was called inactive in [2]. Besides, the activity change, positive = activation in [5] is -5.15%.

In the case of `CCCCCCI`, the Potency result in experiment [1], in experiment [3], in experiment [4], in experiment [10] and in experiment [7] was “inactive” throughout. Moreover, in [2], the result was inactive. In experiment [5], the activity change, positive = activation was -0.122%. For the same compound, the Potency in [8] is 24.6 µM (active).

On to `COC(=O)C(C)Oc1ccc(Oc2ccc(Cl)cc2Cl)cc1` (stereo not drawn), for which the Potency entry in [1], in experiment [3], in experiment [6], in [10], in experiment [7] and in experiment [8] was “inactive” each time. For the same compound, the Potency entry in experiment [9] is “inactive”. Moreover, the compound was called inactive in experiment [2]. In experiment [5], the activity change, positive = activation is -14.6%.

In the case of `CC(Cl)(Cl)[N+](=O)[O-]`, the Potency result in experiment [1], in experiment [3], in [4], in experiment [10], in [7] and in experiment [8] was “inactive” throughout. In addition, the Potency entry in experiment [9] is “inactive”. Further, the compound was called inactive in [2]. For the same compound, the activity change, positive = activation in experiment [5] is 2.67%.

Consider `CN(C)CCc1ccc(O)cc1`, for which the Potency entry in [1], in experiment [3], in experiment [4], in [6], in experiment [7] and in experiment [8] was “inactive” in each case. Moreover, in [2], the call was inactive. For the same compound, the activity change, positive = activation in experiment [5] is 5.13% [at 42.5 µM].

Turning to `COc1cccc(C(=O)NN(C(=O)c2cc(C)cc(C)c2)C(C)(C)C)c1C`, the Potency result in experiment [1], in experiment [3], in experiment [10], in experiment [7], in experiment [8] and in experiment [9] was “inactive” throughout. The result in experiment [2] was inactive. Moreover, the activity change, positive = activation in experiment [5] was -24.8%.

Regarding `Fc1ccc(C2(Cn3cncn3)OC2c2ccccc2Cl)cc1` (stereo not drawn), the Potency result in [1], in experiment [3], in experiment [7] and in [8] was “inactive” in each case. The result in experiment [2] was inactive. The Potency in experiment [4] is 48.6 µM (active); in experiment [10], 43.6 µM (active). In addition, the activity change, positive = activation in experiment [5] was -40.8%.

Take `CC1=NNC(=O)N(/N=C/c2cccnc2)C1`: the Potency result in [1], in [3], in experiment [4], in [6], in experiment [10] and in experiment [8] was “inactive” each time. The outcome in experiment [2] was inactive. In addition, in experiment [5], the activity change, positive = activation is -0.152%.

`CCc1cc2c(s1)-n1c(C)nnc1CN=C2c1ccccc1Cl`: the Potency result in experiment [1], in [3], in experiment [4] and in [8] was “inactive” in each case. Besides, in experiment [2], the compound was called inactive.

For the compound `O=NN1CCN(N=O)CC1`, the Potency result in experiment [1], in [3], in experiment [4], in [6], in [10] and in experiment [8] was “inactive” in each case. Besides, in experiment [9], the Potency result is “inactive”. For the same compound, the result in experiment [2] was inactive. Also, the activity change, positive = activation in experiment [5] is 3%.

For the compound `CCOc1nc(C(Cl)(Cl)Cl)ns1`, the Potency entry in experiment [1], in [3], in experiment [6], in [10], in experiment [7] and in experiment [8] was “inactive” throughout. Moreover, the Potency result in [9] is “inactive”. For the same compound, the result in [2] was inactive. Further, the activity change, positive = activation in experiment [5] is -11.7%.

As for `C#CCN1C(=O)COc2cc(F)c(N3C(=O)C4=C(CCCC4)C3=O)cc21`, the Potency entry in [1], in experiment [3], in experiment [6], in experiment [10], in experiment [7] and in [8] was “inactive” throughout. In experiment [2], the result was inactive. Besides, the activity change, positive = activation in experiment [5] is -22.6%.

As for `COc1cc(C[C@@H](C)N)c(OC)cc1C`, the Potency entry in experiment [1], in [3], in experiment [4], in [6], in [10] and in experiment [8] was “inactive” each time. The call in experiment [2] was inactive. For the same compound, in experiment [5], the activity change, positive = activation was -3.22%.

As for `CCOC(=O)N(C)C(=O)CSP(=S)(OCC)OCC`, the Potency entry in experiment [1], in [3], in experiment [6], in experiment [10], in [7] and in [8] was “inactive” in each case. The Potency result in experiment [9] is “inactive”. The compound was classed as inactive in experiment [2].

The values above are taken from PubChem BioAssay (Tox21).
